From PubChem BioAssay AID504452 (The Scripps Research Institute Molecular Screening Center, 2011)
Calls of active or inactive are those of the source. Cut-off read from the data, not from the text of the source: active = activation above about 85%; inactive = the rest.

Target: Peroxisome proliferator-activated receptor gamma (Homo sapiens) (UniProt P37231)
Assay: partial agonism at human PPARgamma receptor – cell-based, luciferase reporter, luminescence, primary screen (AID 504452);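 note: Cos-1 cells carrying PPARgamma and a response element luciferase reporter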
Details: cell-based PPARg luciferase reporter, at 5 µM, stronger effect = higher value; activation (% of full agonist control): measured here: relative to full agonist control

Peroxisome proliferator-activated receptor gamma (Homo sapiens), sequence (P37231 whole entry, looked up): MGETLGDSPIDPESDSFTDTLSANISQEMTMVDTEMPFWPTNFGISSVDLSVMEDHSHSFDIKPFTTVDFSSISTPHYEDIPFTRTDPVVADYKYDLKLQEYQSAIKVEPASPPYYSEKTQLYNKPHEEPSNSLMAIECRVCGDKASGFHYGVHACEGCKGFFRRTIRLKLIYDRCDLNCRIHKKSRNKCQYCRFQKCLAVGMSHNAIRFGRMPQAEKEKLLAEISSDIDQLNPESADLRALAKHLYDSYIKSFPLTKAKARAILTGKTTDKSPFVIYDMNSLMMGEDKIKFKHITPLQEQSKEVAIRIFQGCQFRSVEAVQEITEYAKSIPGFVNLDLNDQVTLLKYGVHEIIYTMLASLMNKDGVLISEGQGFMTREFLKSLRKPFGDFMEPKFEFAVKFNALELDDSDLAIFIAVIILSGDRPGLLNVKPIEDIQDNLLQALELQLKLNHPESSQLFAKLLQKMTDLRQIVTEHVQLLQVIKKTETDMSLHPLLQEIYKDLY

SMILES | activation (% of full agonist control) [%] | activation (% of partial agonist control)
O=C(NC(Cc1ccccc1)C(=O)N1CCN(c2ccccc2O)CC1)c1ccccc1 (stereo not given) | 40.7 | 90.2% (active)
O=C(C1=C(O)C(=O)N(CCN2CCOCC2)C1c1ccc(Cl)cc1)c1cc2ccccc2o1 (stereo not given) | 37.3 | 82.6% (inactive)
O=C1CC(N2CCN(Cc3ccc4c(c3)OCO4)CC2)C(=O)N1Cc1ccc(N2CCCC2=O)cc1 (stereo not given) | 41.4 | 91.6% (active)
Cc1ccc(/C(O)=C2/C(=O)C(=O)N(c3ccccn3)C2c2cccc([N+](=O)[O-])c2)cc1 (stereo not given) | 34.1 | 75.6% (inactive)
OCCC1CN(Cc2cccn2-c2cccnc2)CCN1Cc1ccc(F)cc1 (stereo not given) | 29.8 | 66% (inactive)
COC(=O)c1sc(N2C(=O)C(O)=C(C(=O)c3ccc(C)o3)C2c2ccc(F)cc2)nc1C (stereo not given) | 29.9 | 66.2% (inactive)
Cc1ccc(C(=O)N2NC(c3ccccc3F)C3C(=O)N(c4cccc(C)c4)C(=O)C32)cc1 (stereo not given) | 33.4 | 73.8% (inactive)
COc1ccc(-c2ccc(CCC(=O)O)n2CC(=O)Nc2ccccc2C)cc1 | 35.1 | 77.7% (inactive)
Cc1cc(N2C(=O)C(=O)/C(=C(/O)c3ccc(F)cc3)C2c2ccc(F)cc2)no1 (stereo not given) | 31.8 | 70.3% (inactive)
Cc1c(-n2cc(C(=O)c3cc(F)ccc3O)cc(C#N)c2=O)c(=O)n(-c2ccccc2)n1C | 43.7 | 96.7% (active)
Cc1nc2ncccn2c1-c1csc(Nc2cccc(C(=O)O)c2)n1 | 33.5 | 74.2% (inactive)
CN1C(=O)COc2ccc(C(=O)c3oc4ccccc4c3-c3cnc4c(c3)COc3ccccc3-4)cc21 | 8.28 | 18.3% (inactive)
COc1ccc(CN(Cc2ccccn2)C(=O)CN2C(=O)C(C)Oc3ccccc32)cc1 (stereo not given) | 38.6 | 85.4% (active)
CN(C(=O)CS(=O)(=O)c1cn(CC(=O)N2CCCC2)c2ccccc12)c1ccccc1 | 24.5 | 54.2% (inactive)
Cc1ccc(C)c(/C(O)=C2/C(=O)C(=O)N(CCN3CCOCC3)C2c2ccc(C)o2)c1 (stereo not given) | 9.22 | 20.4% (inactive)
COc1cc(C(CC(=O)Nc2cccc(C)n2)N2Cc3ccccc3C2=O)cc(OC)c1OC (stereo not given) | 29.1 | 64.3% (inactive)
CCOc1cc(N2CCOCC2)c(OCC)cc1NC(=O)c1oc2ccccc2c1C | 29.4 | 65.1% (inactive)
COc1ccc2c(c1)c(=O)c(C(=O)c1ccc(C)cc1)cn2CC(=O)Nc1ccc(F)cc1 | 45 | 99.5% (active)

SMILES | activation (% of full agonist control) [%] | activation (% of partial agonist control)
Cc1ccc2nc(N3C(=O)C(O)=C(C(=O)c4ccco4)C3c3ccc(C)o3)sc2c1 (stereo not given) | 56.8 | 126% (active)
Cc1cc(N2C(=O)C(O)=C(C(=O)c3cccs3)C2c2cccc(Br)c2)no1 (stereo not given) | 45.7 | 101% (active)
CC(OC(=O)CNC(=O)c1ccc(F)cc1)C(=O)Nc1ccc(S(=O)(=O)N2CCOCC2)cc1 (stereo not given) | 34.9 | 77.2% (inactive)
O=C(O)COc1ccccc1/C=C1\SC(=S)N(NC(=O)c2ccccc2O)C1=O | 41.4 | 91.7% (active)
C=CCSc1nnc(N2C(=O)C(O)=C(C(=O)c3ccco3)C2c2ccc(F)cc2)s1 (stereo not given) | 30.5 | 67.6% (inactive)
N=c1c(C(=O)NCCc2ccccc2)cc2c(=O)n3ccccc3nc2n1CC1CCCO1 (stereo not given) | 34.6 | 76.7% (inactive)
COc1ccc(-n2c3c(cc(C(=O)NNc4ccccc4C)c2=O)C(=O)CC(C)(C)C3)cc1 | 32.7 | 72.5% (inactive)
O=C(Cn1nc(Cc2ccncc2)c2ccccc2c1=O)N1CCN(C(=O)c2ccco2)CC1 | 36.2 | 80.2% (inactive)
O=C(CSc1nnc(Cc2cc(=O)[nH]c(=O)[nH]2)n1-c1ccc(Cl)cc1)N1CCc2ccccc21 | 46.6 | 103% (active)
COc1ccc(C)c2sc(N(CCCN(C)C)C(=O)CS(=O)(=O)c3ccc(F)cc3)nc12 | 31.2 | 69.1% (inactive)
O=C(O)CC(NC(=O)C(c1ccccc1)c1ccccc1)c1ccc(F)cc1 (stereo not given) | 27.7 | 61.3% (inactive)
O=c1[nH]c2cc3c(cc2cc1CN(Cc1ccccc1)Cc1nnnn1Cc1ccco1)OCCO3 | 35.1 | 77.6% (inactive)
COc1ccc2c(c1)c(CCN1C(=O)c3ccccc3C1=O)cn2C(=O)c1ccco1 | 27.3 | 60.4% (inactive)
Cc1ccccc1NC(=O)CC1C(=O)Nc2ccccc2N1CC(=O)N(C)C1CCS(=O)(=O)C1 (stereo not given) | 47 | 104% (active)
COc1ccc(CCn2c(C)cc(C(=O)CN3C(=O)C(=O)N(C4CCCC4)C3=O)c2C)cc1OC | 27.1 | 60% (inactive)
CCOc1ccc2nc(N3C(=O)C(O)=C(C(=O)c4ccco4)C3c3ccco3)sc2c1 (stereo not given) | 38.5 | 85.2% (active)
O=C(Cc1ccccc1)n1nc(-c2ccco2)nc1SCc1ccccc1 | 37 | 81.8% (inactive)
